Screening results (PubChem)
Most compounds without a hit are left out; they make up all but 4.6% or so of the library.
NLRP3 yeast inh: inhibitors of NALP3 inflammasome in yeast; inhibition, % at 10 µM; actives 0.39% (n = 330,000); Yeast reconstituted NLRP3/ASC/caspase-1, beta-gal luminescence, 24 h;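 active means inhibition of 50% or more; inactive means inhibition below 50%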;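 further: plate controls were induced DMSO wells for no effect and uninduced yeast grown without galactose for full effect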
TIM10 inh: inhibits growth of TIM10 yeast strain; S. cerevisiae TIM10 strain growth, BacTiter-Glo luminescence, 24 h; actives 1.4% (n = 330,000); inhibition, % at 10 µM;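 active means inhibition of 40% or more at the single tested concentration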;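 further: wild-type TIM10 isogenic control strain grown at permissive 25 °C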
tim10-1 inh: growth inhibitors of tim10-1 mutant yeast | S. cerevisiae tim10-1 ts strain growth, BacTiter-Glo, 24 h | inhibition, % at 20 µM | actives 2.2% (n = 330,000) | AID 463190;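 active means inhibition of at least 40%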;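 further: mutant grown at 25 °C; 0% = DMSO wells with yeast and 100% = wells holding no yeast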
tim23-1 inh: tim23-1 yeast growth inhibition. S. cerevisiae tim23-1 growth, BacTiter-Glo luminescence, 24 h. inhibition, % at 20 µM. actives 1.3% (n = 330,000). AID 463212;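 active means growth inhibition of the mutant yeast at or above 50%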;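 further: temperature-sensitive mutant grown at 25 °C; plate controls were DMSO-treated mutant yeast for no effect and medium wells lacking yeast for full effect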
SKKanGAS inh: SKKanGAS growth inhibition | S. pyogenes SKKanGAS, kanamycin growth, BacTiter-Glo, 6 h | actives 1.3% (n = 300,000) | inhibition, % at 7.5 µM;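 active means mean replicate score, as percent of positive control median, at least 50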;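 further: strain carries kanamycin resistance gene driven by streptokinase promoter and grows in 40 µg/ml kanamycin; loss of luminescence reflects streptokinase promoter inhibition or plain growth inhibition; 0% = median of DMSO wells and 100% = positive control at its reference dose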
tim10-1 conf: confirmation of tim10-1 mutant yeast growth inhibitors | shares compounds with tim10-1 inh | S. cerevisiae tim10-1 ts strain growth, BacTiter-Glo, 24 h | inhibition, % at 20 µM | actives 56% (n = 7,400) | AID 463213;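 active means inhibition of yeast growth at or above a set limit in either of two repeat tests at 20 µM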;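 further: tim10-1 mutant grown at permissive 25 °C to find synthetic lethal compounds; 0% = DMSO yeast wells and 100% = medium wells without yeast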
TIM10 conf: TIM10 yeast growth inhibition, confirmed | S. cerevisiae tim10 strain growth, BacTiter-Glo luminescence, 24 h | inhibition, % at 10 µM | shares compounds with TIM10 inh | actives 63% (n = 4,600);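 active means inhibition of yeast growth at or above a set limit in either of two replicates at 10 µM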;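 further: this counterscreen used the strain with wild-type TIM10; 0% = yeast with DMSO and 100% = medium wells lacking yeast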
Numbers without * were called inactive; . = no result given.

SMILES	NLRP3 yeast inh	TIM10 inh	tim10-1 inh	tim23-1 inh	SKKanGAS inh	tim10-1 conf	TIM10 conf
CCn1cc(/C=C(\NC(=O)c2ccccc2)C(=O)NCCCN2CCOCC2)c2ccccc21	13	4	-2	-7	1	.	.
Cc1ccc(C(=O)Nc2ccc(S(=O)(=O)N3CCc4ccccc43)cc2)o1	-1	52*	49*	47	1	33*	43*
Cc1ccc(Nc2cc(C)nc(-c3ccccc3O)n2)cc1	9	53*	58*	40	17	59*	48*
CCN1CCN(c2nnc(-c3ccc(C)cc3)c3ccccc23)CC1	14	-1	2	0	2	.	.
CC(=O)N1c2ccc(S(=O)(=O)NCC3CCC(C(=O)NCc4ccccc4)CC3)cc2CC1C (configuration not stated)	12	-3	-5	-6	4	.	.
CC(C)(NS(=O)(=O)OCC(Cl)(Cl)Cl)c1ccccc1	27	21	14	36	11	.	.
CC(C)n1c(CSCc2ccc(Cl)cc2Cl)n[nH]c1=S	18	41*	49*	40	6	24	49*
CC(=O)Nc1ccc(NC(=O)C(C)OC(=O)CNS(=O)(=O)/C=C/c2ccc(C)cc2)cc1 (configuration not stated)	-5	-6	-26	-15	-8	.	.
NC(=O)Nc1ccc(C(=O)OCC(=O)N2CCc3ccccc3C2)cc1	15	9	-2	0	.	.	.
CC(=O)N1CCOc2ccc(S(=O)(=O)N3CCC(C(=O)NCc4ccccc4)CC3)cc21	18	13	-8	-8	2	.	.
CCC(C)(C)C1CCc2[nH]nc(C(=O)NCCNC(=O)OC(C)(C)C)c2C1 (configuration not stated)	3	13	22	32	.	.	.
O=[N+]([O-])/C(C(Cl)=C(Cl)Cl)=C(\Sc1ccccc1)N1CCCCC1	-6	35	44*	39	4	35*	.
CCOc1cccc(/C=N/NC(=S)Nc2ccccc2[N+](=O)[O-])c1O	23	-3	46*	8	73*	24	.
Nc1nnc(-c2cccc(F)c2)s1	14	1	-8	-4	-4	.	.
CCOC(=O)C(CC)n1nc(C)n2c(cc3occc32)c1=O (configuration not stated)	8	-13	6	5	5	.	.
O=C(CCN1C(=O)c2ccccc2C1=O)NC(=S)Nc1cccc(Cl)c1	26	41*	8	1	-3	.	25
CCOc1ccccc1NC(=O)c1c(NC(=O)CCC(=O)O)sc2c1CCCCC2	3	22	32	28	.	.	.
Cc1ccc(-c2c(C(=O)N/N=C/c3c[nH]c4ccccc34)nnn2-c2nonc2N)cc1	8	24	10	12	4	.	.
S=c1[nH]nc(COc2ccccc2)n1/N=C/C(Cl)=C/c1ccccc1	38	52*	60*	44	20	56*	46*
O=C(c1cc(Cl)ccc1O)N1CCN(S(=O)(=O)Cc2ccccc2)CC1	15	17	15	19	.	.	.
COc1ccc2c(c1)c1nnc(SC)nc1n2C	40	81*	63*	43	8	66*	81*
O=C(CS(=O)c1ccccc1[N+](=O)[O-])Oc1ccc(Br)cc1 (configuration not stated)	11	51*	81*	45	5	64*	54*
O=C(CSCc1ccccc1Cl)Nc1ccc2c(c1)OCCO2	24	48*	44*	44	2	36*	8
Cc1nc2ccccn2c1C(=O)/C=C/c1cccc([N+](=O)[O-])c1	22	52*	50*	38	7	44*	54*
COc1ccc(-c2ccc3oc(-c4ccc(OC)cc4)c(-c4ccc(OC)cc4)c3c2)cc1	-3	-6	11	-2	-5	.	.
O=C(NCCC1=CCCCC1)c1cnsn1	-4	2	12	6	-1	.	.
Clc1ccc(CN2CCN(c3ncnc4scc(-c5cccs5)c34)CC2)cc1	4	44*	44*	29	39	38*	32*
COc1ccc(NC(=O)c2cccc(S(=O)(=O)N3CCc4ccccc43)c2)cn1	-12	45*	46*	24	-3	41*	40*
CN(C)c1ccc(C(=O)OCC(=O)c2ccc[nH]2)cc1	33	-7	-8	13	.	.	.
